As a reminder, the AC50 is the concentration at which the activity in the assay is half-maximal.

Results filed as inconclusive are left out. Calls of active or inactive are those of the source. How the source made its calls, unless noted: active means hit-call score of the fitted dose curve at least 0.9, where 1 is the maximum; inconclusive means response in the unintended direction; inactive means score below 0.9.

Experiment [1] can be described thus: Tanguay_ZF_120hpf_BRAI_legacy: (Legacy) Oregon State University Tanguay Lab 120 Hour Post-fertilization zebrafish Assay for Brain Malformation (AID 2283641). Put shortly:
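Static exposure of staged wild-type embryos until 120 hpf, kept at 28C with light excluded and final DMSO of 0.64% (vol/vol). Presence or absence of brain malformation was noted under brightfield; mortality precluded scoring.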

Experiment [2] can be described thus: Tanguay_ZF_120hpf_SOMI_legacy: (Legacy) Oregon State University Tanguay Lab 120 Hour Post-fertilization zebrafish Assay for Somite Malformation (AID 2283647). Summed up:
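Somitogenesis defects are recorded as binary calls in whole larvae at 120 hpf after continuous static chemical exposure starting at 6 hpf in dechorionated 5D embryos. DMSO serves as negative control and baseline.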

Experiment [3] can be described thus: Tanguay_ZF_120hpf_PFIN_legacy: (Legacy) Oregon State University Tanguay Lab 120 Hour Post-fertilization zebrafish Assay for Pectoral Fin Malformation (AID 2283648).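 Further: each larva judged yes or no for fin defect by brightfield with dead larvae skipped.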 Summed up: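 Pectoral fin malformation was recorded as a binary endpoint at 120 hpf in wild-type Tropical 5D larvae, which had been dechorionated and exposed statically from 6 hpf at 28C in 0.64% DMSO. Dead embryos were excluded.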

Experiment [4] in a line: Tanguay_ZF_120hpf_CFIN_legacy: (Legacy) Oregon State University Tanguay Lab 120 Hour Post-fertilization zebrafish Assay for Caudal Fin Malformation (AID 2283649). Summed up: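 Single dechorionated 5D wild-type embryos are dosed at 6 hpf (final DMSO 0.64%) and held statically at 28C. Caudal fin malformation is recorded as present or absent at 120 hpf under brightfield, excluding dead embryos.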

A short description of experiment [5]: Tanguay_ZF_120hpf_PIG_legacy: (Legacy) Oregon State University Tanguay Lab 120 Hour Post-fertilization zebrafish Assay for Pigmentation Malformation (AID 2283650). Summed up: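 Pigment malformation recorded as a binary call at 120 hpf in zebrafish (Tropical 5D) exposed singly from 6 hpf after pronase dechorionation. Static, sealed, 28C exposure, 0.64% DMSO; mortality excludes scoring; positive-direction fit against DMSO.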

Read-out in experiment [6]: solute carrier (SLC22A6), SLC22A6 (gene 9356)
The experiment can be described thus: LTEA_HepaRG_SLC22A6: Life Technologies and Expression Analysis (LTEA) Assay for solute carrier (SLC22A6) using HepaRG (AID 2283653; active means hit-call score of the fitted dose curve at least 0.9, where 1 is the maximum; inactive means score below 0.9). As to conditions: mRNA level, 48 h; actives raise or lower the signal. Summed up:
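Gene-expression endpoint in HepaRG hepatic cells: duplicate 8-point concentration-response, highest 100 uM, 48 h treatment in serum-free medium with 0.5% DMSO. SLC22A6 expression measured by qRT-PCR, normalised to ACTB/GAPDH/POLR2A.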

The nature of experiment [7]: Tanguay_ZF_120hpf_TRUN_legacy: (Legacy) Oregon State University Tanguay Lab 120 Hour Post-fertilization zebrafish Assay for Truncated Body (AID 2283655). Put shortly: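 Single dechorionated zebrafish embryos received test chemical from 6 hpf in 0.64% DMSO, kept at 28C. At 120 hpf, brightfield inspection noted any truncated body.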
Experiment [8] in a line: Tanguay_ZF_120hpf_NC_legacy: (Legacy) Oregon State University Tanguay Lab 120 Hour Post-fertilization zebrafish Assay for Notochord and Tail Malformation (AID 2283656). Summed up: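 Binary notochord-distortion calls, made by brightfield inspection, form the read-out; activity is fitted in the positive direction against DMSO. Exposure ran statically from 6 to 120 hpf at 28C with 0.64% DMSO.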

Read-out in experiment [9]: solute carrier (SLC10A1), SLC10A1 (gene 6554)
The experiment can be described thus: LTEA_HepaRG_SLC10A1: Life Technologies and Expression Analysis (LTEA) Assay for solute carrier (SLC10A1) using HepaRG (AID 2283657; active means hit-call score of the fitted dose curve at least 0.9, where 1 is the maximum; inactive means score below 0.9). As to conditions: mRNA level, 48 h; actives raise or lower the signal. Put shortly: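 SLC10A1 transcript measured by TaqMan qRT-PCR, housekeeping-normalised, after 48 h chemical treatment of human HepaRG cells. Eight concentrations (half-log, max 100 uM, 0.5% DMSO vehicle) in duplicate; fitted bidirectionally against DMSO baseline.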

Read-out in experiment [10]: matrix metalloproteinase-1 (MMP1), MMP1 (gene 4312)
The experiment can be described thus: LTEA_HepaRG_MMP1: Life Technologies and Expression Analysis (LTEA) Assay for matrix metalloproteinase-1 (MMP1) using HepaRG (AID 2283658; active means hit-call score of the fitted dose curve at least 0.9, where 1 is the maximum; inactive means score below 0.9). Conditions: mRNA level, 48 h; actives raise or lower the signal. Put shortly: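 In this screen, human liver HepaRG cultures receive each chemical in duplicate for 48 h (top 100 uM, 0.5% DMSO). MMP1 expression is then quantified by TaqMan qRT-PCR with ACTB/GAPDH/POLR2A normalization.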

Read-out in experiment [11]: Cytochrome P450 (CYP24A1_1), CYP24A1 (gene 1591)
Briefly: LTEA_HepaRG_CYP24A1_1: Life Technologies and Expression Analysis (LTEA) Assay for Cytochrome P450 (CYP24A1_1) using HepaRG (AID 2283671; active means hit-call score of the fitted dose curve at least 0.9, where 1 is the maximum; inactive means score below 0.9). Conditions: mRNA level, 48 h; actives raise or lower the signal. Put shortly: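 Differentiated human HepaRG cells were exposed in duplicate for 48 h in serum-free induction medium to eight concentrations (top 100 uM, half-log steps, 0.5% DMSO). CYP24A1 mRNA was quantified by TaqMan qRT-PCR, normalized to ACTB, GAPDH and POLR2A, and fitted bidirectionally versus DMSO.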

Experiment [12] is described as follows: CCTE_Padilla_ZF_144hpf_TERATOSCORE: (Legacy) CCTE's 144 Hour Post-fertilization zebrafish Assay Teratoscore, Padilla Lab (AID 2283679; active means hit-call score of the fitted dose curve at least 0.9, where 1 is the maximum; inactive means score below 0.9;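 on AC50: zebrafish embryos with chorions exposed by immersion from 6-8 hpf to 5 dpf with daily renewal; teratogenicity score from eye scoring of death hatching and malformations at 144 hpf; higher score means more developmental defects relative to DMSO baseline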). Summed up:
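Larvae scored by eye at 144 hpf for death, hatching and malformations after a day in clean Hanks'. Before that, daily-renewed exposure at 80 uM (0.4% DMSO, 26C) from roughly 6-8 hpf through 5 dpf, 4 embryos per chemical.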

Experiment [13] in a line: Tanguay_ZF_120hpf_CIRC_legacy: (Legacy) Oregon State University Tanguay Lab 120 Hour Post-fertilization zebrafish Assay for Circulatory Malformation (AID 2283651). Put shortly: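 Static exposure, 6–120 hpf, 28C, sealed and dark; one dechorionated 5D embryo/well; DMSO 0.64% v/v final. Binary circulation endpoint by brightfield; dead embryos not scored.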
Experiment [14] in a line: Tanguay_ZF_120hpf_TR_legacy: (Legacy) Oregon State University Tanguay Lab 120 Hour Post-fertilization zebrafish Assay for Touch Response (AID 2283667). Put shortly: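 Binary touch-response endpoint in larvae at 120 hpf after static waterborne exposure from embryo stage (28°C, 0.64% DMSO vehicle, 5 uM trimethyltin chloride as positive control); embryos dead at 24 or 120 hpf excluded; fitted as gain versus DMSO.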

Experiment [15] can be described thus: STM_H9_CystineISnorm_perc: Stemina devTOX quickPredict H9 human embryonic stem cell (hESC)-based Assay for Cystine (CYSS) Metabolite Biomarker, Normalized (AID 2283713; active means hit-call score of the fitted dose curve at least 0.9, where 1 is the maximum; inactive means score below 0.9). Summed up:
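UPLC-HRMS read-out: endogenous cystine peak area in spent medium, normalized to isotope-labeled internal standard and to median of 0.1% DMSO controls. Pluripotent H9 cells, 72h exposure, daily medium/compound replenishment; medium from last 24h sampled.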

A short description of experiment [16]: STM_H9_OrnCyssISnorm_ratio: Stemina devTOX quickPredict H9 human embryonic stem cell (hESC)-based Assay for Ornithine (ORN):Cystine (CYSS) Ratio (AID 2283714). Put shortly: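 Ratio of internal-standard-normalized ornithine to cystine, measured by UPLC-HRMS in spent media from the last 24 h. H9 cells kept pluripotent, dosed 72 h with daily media and compound renewal; DMSO 0.1% serves as baseline.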

For experiment [17], the system named is Thyroperoxidase (TPO), gene 54314. The experiment can be described thus: CCTE_Simmons_AUR_rTPO: CCTE's Amplex UltraRed Assay for Thyroperoxidase (TPO) Inhibition, Simmons Lab (AID 2283662).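 Further: potency for loss of signal meaning inhibition of peroxidase activity.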 Put shortly:
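Rat thyroid microsomes (5 ug protein) were incubated with test compound (8 concentrations, 5 nM–87.5 uM final, 0.5% DMSO), 25 uM Amplex UltraRed and 300 uM H2O2 in 200 mM phosphate buffer for 30 min at 37C in the dark; fluorescence read at 544/590 nm.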

The nature of experiment [18]: CCTE_Simmons_CellTiterGLO_HEK293T: Viability Assessment in CCTE's Assays for Thyroperoxidase (TPO) Inhibition, Simmons Lab (AID 2283665).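 On AC50: cells exposed to compound for 24 h before readout; actives reduce ATP signal below DMSO vehicle meaning cytotoxicity.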 Summed up: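 Luminescent ATP readout (CellTiter-Glo, 20 min at room temperature) after 24 hr exposure of HEK293T cells to 5 nM–87.5 uM final compound; signal loss relative to DMSO vehicle indicated cytotoxicity; dichlone titrated as positive control.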
(In general: ATP-based viability assays read luminescence as a measure of living cells.)

Experiment [19] can be described thus: Tanguay_ZF_120hpf_SWIM_legacy: (Legacy) Oregon State University Tanguay Lab 120 Hour Post-fertilization zebrafish Assay for Swim Bladder Malformation (AID 2283654).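 Further: swim bladder malformation in each larva scored yes or no under brightfield.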 Put shortly: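 Scoring is binary for swim bladder defects at 120 hpf, by brightfield inspection of zebrafish larvae. Embryos were exposed singly from 6 hpf after pronase dechorionation, at 28C with 0.64% DMSO; mortality excluded scoring.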

`COc1cc(C=O)ccc1O`: the AC50 in [1] was 44.7 µM (active); in experiment [3], 42.8 µM (active); in experiment [5], 45.9 µM (active); in experiment [7] it was 50 µM (active); in [12], 11.8 µM (active). The result in experiment [2], in experiment [4], in [6], in experiment [8], in experiment [9] and in [10] was inactive. The compound was classed as inactive in experiment [11].

`CC(C)c1ccc(C(=O)N=C(N)N)cc1S(C)(=O)=O`: the compound was classed as inactive in [1], in [2], in [3], in experiment [4], in experiment [5] and in [13]. The compound was classed as inactive in [7].

Turning to `Cc1cccc([N+](=O)[O-])c1C`, the call in experiment [1], in experiment [2], in experiment [3], in experiment [4], in [5] and in experiment [13] was inactive. The result in experiment [7] and in [8] was inactive.

For `CCCCN(CCCC)CCCC`, the compound was classed as inactive in experiment [1], in experiment [2], in experiment [3], in experiment [4], in experiment [5] and in experiment [6]. The compound was called inactive in experiment [7], in experiment [8], in experiment [9], in [10], in experiment [14] and in [11].

With `COC(=O)c1ccc(O)cc1`, the outcome in experiment [1], in experiment [2], in experiment [3], in [4], in experiment [5] and in experiment [7] was inactive. In addition, the call in [8], in experiment [14], in [12], in experiment [15] and in experiment [16] was inactive.

For `OC[C@@H](O)[C@@H](O)[C@H](O)[C@H](O)CO`, the call in experiment [1], in experiment [2], in [3], in experiment [4], in [5] and in experiment [8] was inactive. In addition, the result in experiment [15] and in experiment [16] was inactive.

Consider `COc1ccc(C)cc1N`, for which the call in experiment [1], in [2], in experiment [3], in experiment [4], in experiment [5] and in experiment [7] was inactive. In experiment [18], the call was inactive. For the same compound, in [17], the AC50 was 1.23 µM (active).

For the compound `C[Si]1(C)O[Si](C)(C)O[Si](C)(C)O[Si](C)(C)O1`, the call in experiment [1], in experiment [2], in [3], in [4], in experiment [5] and in experiment [7] was inactive. The compound was classed as inactive in experiment [8] and in [14].

`Cc1ccc(C)c(O)c1C`: the result in experiment [2], in experiment [3], in experiment [4], in [5], in experiment [13] and in [19] was inactive. Moreover, the compound was classed as inactive in experiment [7], in [8], in [18] and in experiment [14]. Moreover, the AC50 in experiment [17] is 10.5 µM (active).

Regarding `O=c1c(O)c(-c2ccc(O)c(O)c2)oc2cc(O)cc(O)c12`, the compound was called inactive in [2], in experiment [3], in experiment [4], in experiment [5], in [13] and in experiment [7]. Besides, the compound was called inactive in experiment [8], in [14], in experiment [12] and in experiment [15]. In addition, the results for the AC50 in [17] and in [18] were 0.182 µM (active) and 27.1 µM (active), respectively.

(Values after PubChem BioAssay (EPA / NIEHS).)
